Common to all, as to assay: NCI-60 one-dose screen, 48 h (100 = growth as untreated, 0 = no growth, -100 = all killed)
One assay relates to HOP-92 NSCLC. Conditions: 10 µM unless noted.
The next assay has as its system NCI-H522 lung. Conditions: 10 µM unless noted.
Another assay concerns COLO 205 colon. Conditions: 10 µM.
For another assay, the system named is K-562 leukemia. Conditions: 10 µM unless noted.
In another assay the test system is U251 CNS. Conditions: 10 µM unless noted.
The next assay concerns LOX IMVI melanoma. Conditions: 10 µM unless noted.
For another assay, the system named is EKVX NSCLC. Conditions: 10 µM unless noted.
The test system of another assay is TK-10 renal. Conditions: 10 µM unless noted.
The subject of the next assay is CCRF-CEM leukemia. Conditions: 10 µM unless noted.
The next assay deals with MOLT-4 leukemia. Conditions: 10 µM.
The next assay has as its system SR leukemia. Conditions: 10 µM.
The subject of the next assay is SK-OV-3 ovarian. Conditions: 10 µM unless noted.
A further assay relates to IGROV1 ovarian. Conditions: 10 µM.
A further assay concerns HS 578T breast. Conditions: 10 µM unless noted.
A further assay concerns BT-549 breast. Conditions: 10 µM.
The test system of another assay is SW-620 colon. Conditions: 10 µM unless noted.
Another assay concerns HCT-116 colon. Conditions: 10 µM unless noted.
The next assay concerns NCI-H322M lung. Conditions: 10 µM unless noted.
In another assay the test system is CAKI-1 renal. Conditions: 10 µM unless noted.

Consider eleven molecules from PubChem BioAssay (NCI).

Compounds without any hit were thinned out: in the full panel of roughly 83,000, 20% have a hit.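 A percent growth of 40 corresponds to 60% growth inhibition; 0 means no net growth; -100 means all cells died. Active threshold: below 10.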 A number with no mark means an inactive call. The source made the active and inactive calls.

Take `CCCC(C)(C)c1ccc2c(c1)OC(C)(C)[C@@H]1CC=C(C)C[C@@H]21`: the growth in the assay on HOP-92 NSCLC was 100%; in the assay with NCI-H522 lung, 93.2%; with COLO 205 colon, 107%; in the assay on K-562 leukemia it was 92.3%; in the assay with U251 CNS it was 96.2%; with LOX IMVI melanoma, 96.3%. The growth in the assay on EKVX NSCLC was 106%; with TK-10 renal it was 107%; with CCRF-CEM leukemia, 84.2%; in the assay on MOLT-4 leukemia, 95.6%; in the assay with SR leukemia, 95.7%; in the assay with SK-OV-3 ovarian it was 89.2%. For the same molecule, the growth with IGROV1 ovarian is 95.7%; in the assay on HS 578T breast it was 100%; in the assay on BT-549 breast it was 97.7%; in the assay on SW-620 colon, 97.3%; in the assay with HCT-116 colon it was 87.6%.

Turning to `c1ccc(-c2ccc3ccccc3[o+]2)cc1`, the growth with HOP-92 NSCLC is 83.2%; with NCI-H522 lung it was 81.2%; with COLO 205 colon, 111%; in the assay with K-562 leukemia, 101%; in the assay with U251 CNS, 93.4%; in the assay with LOX IMVI melanoma it was 82.2%. Further, the growth in the assay on TK-10 renal was 139%; with CCRF-CEM leukemia, 92.4%; in the assay on MOLT-4 leukemia, 79%; in the assay on SR leukemia, 84.5%; with SK-OV-3 ovarian, 89.4%; with IGROV1 ovarian, 82.7%. The growth is 94.1% in the assay on HS 578T breast, 92% in the assay on SW-620 colon and 95.7% in the assay with HCT-116 colon.

Consider `O=S(=O)(O)c1ccc(-c2ccc([As](=O)(O)O)cc2)cc1`, for which the growth is 104% with NCI-H322M lung; -91% (active) in the assay on HOP-92 NSCLC; 88.8% in the assay with NCI-H522 lung; 114% with COLO 205 colon; 101% in the assay on K-562 leukemia; 95.6% in the assay on U251 CNS. The growth in the assay on LOX IMVI melanoma was 99.8%; in the assay with EKVX NSCLC, 101%; with CCRF-CEM leukemia, 99.7%; with SR leukemia it was 101%; in the assay with SK-OV-3 ovarian, 105%; in the assay with IGROV1 ovarian, 107%. The growth was 110% in the assay on HS 578T breast, 106% in the assay on BT-549 breast, 103% in the assay on SW-620 colon and 108% with HCT-116 colon.

On to `CC(=O)Nc1ccc(Cc2ccc(NC(C)=O)cc2)cc1`, for which the growth in the assay with HOP-92 NSCLC is 45.6%; with NCI-H522 lung, 104%; with K-562 leukemia it was 112%; in the assay with U251 CNS, 101%; in the assay with LOX IMVI melanoma, 99.8%; in the assay with EKVX NSCLC it was 103%. The growth in the assay with TK-10 renal is 106%; with CCRF-CEM leukemia, 101%; with MOLT-4 leukemia, 76.3%; in the assay on SR leukemia, 125%; with IGROV1 ovarian it was 116%; in the assay with HS 578T breast it was 121%. Further, the growth was 117% with SW-620 colon and 94.9% with HCT-116 colon.

For `C#CC1(O)CCC2(C)C(CCC3C4CCC(=O)C4(C)CCC32)C1` (stereo not drawn), the growth in the assay with HOP-92 NSCLC is 86.1%; in the assay with NCI-H522 lung, 86.9%; in the assay with COLO 205 colon, 106%; in the assay with K-562 leukemia, 92.6%; with U251 CNS, 93.9%; in the assay on LOX IMVI melanoma, 96.6%. The growth is 89.3% with EKVX NSCLC; 91.7% in the assay on TK-10 renal; 91.2% in the assay on CCRF-CEM leukemia; 94.5% with SR leukemia; 97.6% in the assay on SK-OV-3 ovarian; 104% in the assay with IGROV1 ovarian. Moreover, the growth with HS 578T breast is 94.3%; with SW-620 colon, 103%; in the assay on HCT-116 colon, 92.3%.

In the case of `CC12CCC3C(CC=C4CC(O)CCC43C)C1C/C(=C\N1CCOCC1)C2=O` (stereo not drawn), the growth in the assay on NCI-H322M lung was 113%; in the assay with HOP-92 NSCLC, 91.3%; in the assay on NCI-H522 lung, 83.3%; with COLO 205 colon, 116%; with K-562 leukemia, 108%; in the assay with U251 CNS, 100%. For the same molecule, the growth in the assay on LOX IMVI melanoma is 105%; in the assay on EKVX NSCLC, 96.1%; in the assay with TK-10 renal it was 96%; in the assay on CAKI-1 renal it was 91%; in the assay with CCRF-CEM leukemia, 94.3%; in the assay on MOLT-4 leukemia, 106%. Moreover, the growth was 98.4% with SR leukemia; 111% with SK-OV-3 ovarian; 119% in the assay on IGROV1 ovarian; 114% in the assay on HS 578T breast; 93.1% with BT-549 breast; 101% in the assay with HCT-116 colon.

In the case of `CSc1ccccc1NP1(=O)OCC(C)([N+](=O)[O-])CO1` (stereo not drawn), the growth with NCI-H322M lung was 126%; with HOP-92 NSCLC it was 89.4%; with NCI-H522 lung it was 103%; in the assay with COLO 205 colon, 116%; in the assay with K-562 leukemia, 75.4%; in the assay on U251 CNS it was 95.8%. The growth is 97.3% with LOX IMVI melanoma; 97.8% with EKVX NSCLC; 110% with TK-10 renal; 80.8% with CCRF-CEM leukemia; 94.4% in the assay on MOLT-4 leukemia; 91.3% with SR leukemia. The growth in the assay on IGROV1 ovarian is 119%; in the assay with HS 578T breast, 103%; in the assay with BT-549 breast, 90.1%; with SW-620 colon it was 101%; with HCT-116 colon, 98%.

`C[CH2][Pb]([CH2]C)([CH2]C)[O]C(=O)COc1ccccc1`: the growth in the assay on NCI-H322M lung is 0.448% (active); with COLO 205 colon, 1.67% (active); in the assay with K-562 leukemia, 4.92% (active); in the assay on LOX IMVI melanoma, -35.8% (active); with CAKI-1 renal it was -5.81% (active); in the assay on MOLT-4 leukemia it was -27.2% (active). Besides, the growth in the assay on SK-OV-3 ovarian is 4.72% (active); in the assay on IGROV1 ovarian, 2.01% (active); in the assay on HS 578T breast, 4.72% (active); in the assay with BT-549 breast, -11.4% (active); in the assay with SW-620 colon, 6.03% (active); in the assay on HCT-116 colon, 4.13% (active).

In the case of `C[CH2][Pb]([CH2]C)([CH2]C)[O]C(=O)c1ccc(N)cc1`, the growth with NCI-H322M lung was 79.6%; in the assay on COLO 205 colon it was 92.5%; in the assay on K-562 leukemia, 38.6%; with U251 CNS, 77.4%; in the assay on LOX IMVI melanoma, 68.5%; with CAKI-1 renal, 65.5%. Besides, the growth with MOLT-4 leukemia is 60.5%; in the assay on SK-OV-3 ovarian, 76.4%; in the assay on IGROV1 ovarian it was 61.9%; with SW-620 colon it was 28.7%.

With `O=C(CCF)c1ccc(O)cc1`, the growth in the assay with NCI-H322M lung was 101%; in the assay with HOP-92 NSCLC it was 100%; with NCI-H522 lung, 87.6%; with COLO 205 colon, 105%; in the assay on K-562 leukemia it was 98.9%; in the assay on U251 CNS it was 106%. Further, the growth in the assay on TK-10 renal is 106%; in the assay with CCRF-CEM leukemia it was 95%; in the assay on MOLT-4 leukemia, 100%; in the assay on SR leukemia, 96%; in the assay on SK-OV-3 ovarian, 103%; in the assay on IGROV1 ovarian, 100%.

For `CCOC(=O)Nc1cc(Cl)c([N+](=O)[O-])c(NC(=O)OCC)n1`, the growth in the assay on HOP-92 NSCLC is 78.2%; in the assay with NCI-H522 lung, 7.41% (active); with COLO 205 colon, 115%; in the assay with K-562 leukemia, 8.75% (active); with U251 CNS, 102%; in the assay with LOX IMVI melanoma it was 61.5%. Besides, the growth was 103% with TK-10 renal; -95.5% (active) in the assay on CAKI-1 renal; 33.1% with CCRF-CEM leukemia; 79.6% in the assay with MOLT-4 leukemia; -22.8% (active) with SR leukemia; 103% with SK-OV-3 ovarian. The growth is 55.6% in the assay with IGROV1 ovarian; 106% in the assay with HS 578T breast; 94.6% in the assay on BT-549 breast; 71.3% in the assay with SW-620 colon; 53.5% in the assay with HCT-116 colon.
